Assay in all cases: growth (OD600 after 10 h); higher = more growth (less inhibition)
Test [1] concerns E. coli TESEC Alr+ wild-type control. To be noted: compound 0.1 mM; raw OD600 reference: median of DMSO wells 0.241, cell-free background 0.041. The procedure: (§1)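 TESEC Mtb Alr E. coli, or the Alr+ wild-type control, in 384-well plates with Prestwick library compounds at 0.1 mM and 1% DMSO, across arabinose induction levels of 1E3 to 1E7 nM. Growth is read as OD600 after 10 h at 37 °C in triplicate biological replicates.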

Test [2] concerns E. coli TESEC Mtb Alr. To be noted: compound 0.1 mM. On the procedure:
as §1

Test [3] relates to E. coli TESEC Mtb Asd. To be noted: compound 0.1 mM. On the procedure:
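TESEC E. coli strains in which the native enzyme is deleted and replaced by arabinose-inducible Mtb Asd, DapB, CysH or TrpD, each grown in its selective medium. Strains were screened against the Prestwick library at 0.1 mM and 1% DMSO in 384-well format at low and high arabinose induction. Growth is read as OD600 after 10 h in triplicate.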

Test [4] has as its system E. coli TESEC Alr+ wild-type control. Particulars: compound 0.1 mM; raw OD600 reference: median of DMSO wells 0.49, cell-free background 0.052. The procedure:
(§2)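 TESEC Mtb Alr E. coli (ΔaraC ΔtolC ΔentC Δalr ΔdadX, arabinose-inducible Mtb Alr) or the Alr+ wild-type control strain, grown in defined M9-fructose medium without D-alanine in 96-well plates with Prestwick library compounds at 0.1 mM and 1% DMSO. Low Alr induction is 0.1 µM arabinose and high induction is 10 mM arabinose.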

The test system of test [5] is E. coli TESEC Mtb Alr. To be noted: compound 0.1 mM. The procedure:
as §2
The source holds these as a separate data set.

Setting [6] is: arabinose 1000 nM, raw OD600 reference: median of DMSO wells 0.294, cell-free background 0.041.
[7] abbreviates: arabinose 10000 nM, raw OD600 reference: median of DMSO wells 0.264, cell-free background 0.041.
Setting [8] is: arabinose 100000 nM, raw OD600 reference: median of DMSO wells 0.201, cell-free background 0.041.
Setting [9] is: arabinose 1000000 nM, raw OD600 reference: median of DMSO wells 0.193, cell-free background 0.041.
[10] abbreviates: arabinose 10000000 nM, raw OD600 reference: median of DMSO wells 0.146, cell-free background 0.041.
Where [11] appears, read: arabinose induction (level): High, raw OD600 reference: median of DMSO wells 0.331, cell-free background 0.041.
Where [12] appears, read: arabinose induction (level): Low, raw OD600 reference: median of DMSO wells 0.417, cell-free background 0.041.
The mark [13] stands for this setting: arabinose 100 nM, raw OD600 reference: median of DMSO wells 0.413, cell-free background 0.052.
The mark [14] stands for this setting: arabinose 10000000 nM, raw OD600 reference: median of DMSO wells […], cell-free background 0.052.

Counter-ions that a name gives are not always drawn. ± gives the standard deviation of the averaged measurements.

Turning to `O=P1(N(CCCl)CCCl)NCCCO1` (centres undefined) [Cyclophosphamide], the growth amounted to 0.2382 ± 0.0022 in test [1]; 0.271 ± 0.011 in test [2] (setting [6]); 0.276 ± 0.0047 in test [2] (setting [7]); 0.18 ± 0.021 in test [2] (setting [8]); 0.204 ± 0.022 in test [2] (setting [9]); 0.137 ± 0.0039 in test [2] (setting [10]). The growth in test [3] (setting [11]) was determined as 0.341 ± 0.066; in test [3] (setting [12]), 0.446 ± 0.014; in test [4], 0.57 ± 0.069; in test [5] (setting [13]), 0.4139 ± 0.003; in test [5] (setting [14]) it was 0.314 ± 0.012.
`CC[C@@]1(O)C(=O)OCc2c1cc1n(c2=O)Cc2cc3ccccc3nc2-1` [Camptothecine (S,+)]: the growth in test [1] was determined as 0.2398 ± 0.0022; in test [2] (setting [6]), 0.28 ± 0.012; in test [2] (setting [7]), 0.267 ± 0.0074; in test [2] (setting [8]) it was 0.192 ± 0.016; in test [2] (setting [9]) it was 0.184 ± 0.0026; in test [2] (setting [10]), 0.141 ± 0.0034. Besides, the growth stood at 0.292 ± 0.075 in test [3] (setting [11]); 0.43 ± 0.046 in test [3] (setting [12]); 0.477 ± 0.033 in test [4]; 0.465 ± 0.052 in test [5] (setting [13]); 0.434 ± 0.031 in test [5] (setting [14]).
Take `CCC1=C[C@H]2CN3CCc4c([nH]c5ccccc45)[C@](C(=O)OC)(C2)[C@H]13` [Catharanthine]: the growth in test [1] is 0.203 ± 0.0049; in test [2] (setting [6]), 0.262 ± 0.012; in test [2] (setting [7]) it was 0.259 ± 0.006; in test [2] (setting [8]), 0.169 ± 0.013; in test [2] (setting [9]), 0.101 ± 0.0015; in test [2] (setting [10]), 0.144 ± 0.0052. The growth worked out at 0.2 ± 0.032 in test [3] (setting [11]); 0.437 ± 0.016 in test [3] (setting [12]); 0.4419 ± 0.0012 in test [4]; 0.4199 ± 0.0038 in test [5] (setting [13]); 0.3 ± 0.017 in test [5] (setting [14]).
As to `CNC(C)(C)Cc1ccccc1` [Mephentermine hemisulfate], the growth is 0.247 ± 0.0094 in test [1]; 0.303 ± 0.018 in test [2] (setting [6]); 0.274 ± 0.0032 in test [2] (setting [7]); 0.224 ± 0.012 in test [2] (setting [8]); 0.193 ± 0.0098 in test [2] (setting [9]); 0.138 ± 0.0038 in test [2] (setting [10]). The growth in test [3] (setting [11]) turned out to be 0.273 ± 0.036; in test [3] (setting [12]), 0.433 ± 0.033; in test [5] (setting [13]), 0.402 ± 0.0066; in test [5] (setting [14]), 0.381 ± 0.03.
`CCNCC(O)c1cccc(O)c1` (centres undefined) [Etilefrine hydrochloride]: the growth was determined as 0.247 ± 0.0026 in test [1]; 0.3085 ± 0.0027 in test [2] (setting [6]); 0.261 ± 0.012 in test [2] (setting [7]); 0.188 ± 0.018 in test [2] (setting [8]); 0.193 ± 0.0032 in test [2] (setting [9]); 0.134 ± 0.0026 in test [2] (setting [10]). For the same compound, the growth was 0.211 ± 0.025 in test [3] (setting [11]), 0.367 ± 0.035 in test [3] (setting [12]), 0.409 ± 0.015 in test [5] (setting [13]) and 0.345 ± 0.023 in test [5] (setting [14]).
As to `CCN(C(C)=O)c1cccc(-c2ccnc3c(C#N)cnn23)c1` [Zaleplon], the growth was found to be 0.205 ± 0.0057 in test [1]; 0.259 ± 0.0063 in test [2] (setting [6]); 0.238 ± 0.004 in test [2] (setting [7]); 0.205 ± 0.028 in test [2] (setting [8]); 0.154 ± 0.0051 in test [2] (setting [9]); 0.132 ± 0.0056 in test [2] (setting [10]). In addition, the growth in test [3] (setting [11]) is 0.243 ± 0.034; in test [3] (setting [12]), 0.307 ± 0.086; in test [5] (setting [13]), 0.411 ± 0.012; in test [5] (setting [14]) it was 0.298 ± 0.011.
As to `Cc1cccc(C)c1NC1=NCCCS1` [Xylazine], the growth in test [1] turned out to be 0.236 ± 0.0094; in test [2] (setting [6]), 0.284 ± 0.0052; in test [2] (setting [7]), 0.247 ± 0.0072; in test [2] (setting [8]), 0.208 ± 0.029; in test [2] (setting [9]), 0.169 ± 0.0055; in test [2] (setting [10]), 0.137 ± 0.006. For the same compound, the growth was 0.298 ± 0.051 in test [3] (setting [11]); 0.34 ± 0.11 in test [3] (setting [12]); 0.487 ± 0.05 in test [4]; 0.424 ± 0.0078 in test [5] (setting [13]); 0.352 ± 0.023 in test [5] (setting [14]).
